Data as given in PubChem BioAssay AID1159580 (chemical genetic matrix, 2015).
Where “and” joins values, the source holds several entries; their conditions need not be identical. Identical values can stand only once. About 2,000 (36%) of roughly 5,500 compounds were called active. Another 18% or so got no clear call; they are omitted. Rule as the data show it: active = normalized growth mostly below about 0.91 (no sharp cut-off); inconclusive = no clear call, values can overlap the other calls; inactive = mostly above about 0.92. The list shows a part of the results.

Assay: chemical genetic growth profiling, strain panel (AID 1159580);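 also: tested at 20 µM; growth read once vehicle control cultures reached saturation at 30 °C; 1 = growth at the plate median or of vehicle wells; lower values mean less growth of the strain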
Settings: S. cerevisiae deletion strains, growth OD

Measured: normalized growth

CCCCCCOc1ccccc1C(N)=O
inactive: locus YAL021C, strain ccr4, hits give low values 1.04 | locus YAL030W, strain snc1, hits give low values 0.939 | locus YBR231C, strain swc5, hits give low values 0.922 | locus YBR279W, strain paf1, hits give low values 0.934 | locus YCR088W, strain abp1, hits give low values 0.94 | locus YDL005C, strain med2, hits give low values 0.964 | locus YDL040C, strain nat1, hits give low values 0.948 | locus YDR001C, strain nth1, hits give low values 0.949 | locus YDR069C, strain doa4, hits give low values 0.989 | locus YDR195W, strain ref2 1.05 | locus YDR334W, strain swr1, hits give low values 0.959 | locus YDR335W, strain msn5, hits give low values 0.956 | locus YEL037C, strain rad23, hits give low values 0.943 | locus YEL061C, strain CIN8 (second series), hits give low values 0.935 | locus YER016W, strain bim1, hits give low values 0.928 | locus YER111C, strain swi4, hits give low values 0.941 | locus YFR010W, strain ubp6, hits give low values 0.985 | locus YGL167C, strain pmr1, hits give low values 0.92 | locus YGL173C, strain kem1, hits give low values 0.939 | locus YGL227W, strain vid30, hits give low values 0.947 | locus YHR013C, strain ard1, hits give low values 0.916 | locus YHR027C, strain rpn1, hits give low values 0.945 | locus YHR079C, strain IRE1, hits give low values 0.924 | locus YJL092W, strain hpr5, hits give low values 0.919 | locus YJL115W, strain asf1, hits give low values 0.96 | locus YJL154C, strain vps35, hits give low values 0.959
active: locus YAL013W, strain DEP1, hits give low values 0.662 | locus YAL026C, strain drs2, hits give low values 0.75 | locus YBL061C, strain skt5, hits give low values 0.893 | locus YBR009C, strain hhf1, hits give low values 0.862 | locus YBR021W, strain FUR4, hits give low values 0.84 | locus YBR023C, strain chs3, hits give low values 0.81 | locus YBR171W, strain sec66, hits give low values 0.857 | locus YBR229C, strain ROT2, hits give low values 0.86 | locus YCL011C, strain gbp2, hits give low values 0.897 | locus YCL016C, strain dcc1, hits give low values 0.874 | locus YCL029C, strain bik1, hits give low values 0.38 | locus YCL069W, strain vba3, hits give low values 0.849 | locus YDL035C, strain GPR1, hits give low values 0.553 | locus YDL074C, strain BRE1, hits give low values 0.443 | locus YDL101C, strain DUN1, hits give low values 0.505 | locus YDL134C, strain PPH21, hits give low values 0.513 | locus YDL185W, strain tfp1, hits give low values 0.636 | locus YDL192W, strain arf1, hits give low values 0.654 | locus YDR101C, strain arx1, hits give low values 0.655 | locus YDR137W, strain rgp1, hits give low values 1.39 [resistant] | locus YDR150W, strain NUM1, hits give low values 0.744 | locus YDR159W, strain sac3, hits give low values 0.784 | locus YDR162C, strain NBP2, hits give low values 0.338 | locus YDR297W, strain sur2, hits give low values 0.914 | locus YDR318W, strain mcm21, hits give low values 0.41 | locus YDR388W, hits give low values 0.71 | locus YDR392W, strain spt3, hits give low values 0.335 | locus YDR502C, strain sam2, hits give low values 0.546 | locus YEL003W, strain gim4, hits give low values 0.867 | locus YEL061C, strain CIN8, hits give low values 0.449 | locus YER015W, strain faa2, hits give low values 0.892 | locus YER110C, hits give low values 0.544 | locus YER155C, strain BEM2 (second series), hits give low values 0.249 | locus YER155C, strain BEM2, hits give low values 0.304 | locus YER167W, strain BCK2, hits give low values 0.367 | locus YGL078C, strain dbp3, hits give low values 0.864 | locus YGL086W, strain mad1, hits give low values 0.439 | locus YGL240W, strain doc1, hits give low values 0.789 | locus YGL248W, strain PDE1, hits give low values 0.612 | locus YGL253W, strain hxk2, hits give low values 0.824 | locus YGR135W, strain pre9, hits give low values 0.533 | locus YGR229C, strain SMI1, hits give low values 0.144 | locus YGR252W, strain gcn5, hits give low values 0.446 | locus YHR030C, strain SLT2, hits give low values 0.0615 and 0.831 | locus YHR079C, strain IRE1 (second series), hits give low values 0.646 | locus YHR094C, strain hxt1, hits give low values 0.765 | locus YHR129C, strain ARP1, hits give low values 0.474 | locus YHR142W, strain chs7, hits give low values 0.692 | locus YHR200W, strain rpn10, hits give low values 0.804 | locus YIL066C, strain RNR3, hits give low values 0.188 | locus YIL073C, strain SPO22, hits give low values 0.535 | locus YIL125W, strain kgd1, hits give low values 0.796 | locus YIR030C, strain dcg1, hits give low values 0.615 | locus YJL095W, strain BCK1 (second series), hits give low values 0.704 | locus YJL095W, strain BCK1, hits give low values 0.0726 and 0.863 | locus YJL129C, strain trk1, hits give low values 0.755 | locus YJL134W, strain LCB3, hits give low values 0.868 | locus YJL164C, strain tpk1, hits give low values 0.863 | locus YJL166W, strain qcr8, hits give low values 0.822 | locus YJL168C, strain set2, hits give low values 0.826 | locus YJL187C, strain SWE1 (second series), hits give low values 0.612 | locus YJL187C, strain SWE1, hits give low values 0.917
